Data as given in PubChem BioAssay (NCATS).
Records with an inconclusive call do not appear. Values without a mark were called inactive. Activity calls are given as the source filed them. Calls follow the shape of the dose curve; as a rule, active = well fitted cell-killing curve with a large enough effect; inconclusive = small, poorly fitted or top-dose-only effect; inactive = no such curve, though single readings can be large or run the other way. Bridge positions count the residues as written; N and C are the ends. Square brackets hold non-standard residues; d marks the D form. Side chains are listed from the residue outwards. Peptide text beside a SMILES is read from it. * marks the point of attachment. Phg(4-OMe) = COc1ccc([C@H](N)C(=O)O)cc1; d(aIle) = CC[C@H](C)[C@@H](N)C(=O)O; d(aThr) = C[C@@H](O)[C@@H](N)C(=O)O; NMeF = CN[C@@H](Cc1ccccc1)C(=O)O; Isobutyryl = CC(C)C(=O)*; Hexanoyl = CCCCCC(=O)*

Test: MCF7 Cancer Cell Toxicity qHTS against the NCATS CANVASS Library (AID 1347369)
Details: MCF7 viability, ATP luminescence (CellTiter-Glo), 72 h; series mostly up to 46 µM; activity change, negative = cytotoxicity: at the top concentration
From the text: Natural products and their derivatives continue to be wellsprings of nascent therapeutic potential. However, many laboratories have limited resources for biological evaluation, leaving their previously isolated or synthesized compounds largely or completely untested. To address this issue, the Canvass library of natural products was assembled (https://tripod.nih.gov/canvass), in collaboration with academic and industry researchers, for quantitative high-throughput screening (qHTS) across a diverse set of cell-based and biochemical assays. The pure (>85% purity by liquid chromatography/mass spectrometry [LC/MS]) Canvass library of 346 natural products were submitted by 45 academic laboratories and companies around the world. We collected pure natural products to circumvent deconvolution and structure elucidation due to time and resource limitations. The library was formatted into 1536-well plates and evaluated in 50 qHTS (in an 11-pnt concentration series) bioassays with broad scope of disease-relevant mechanisms. The resulting data set from 50 different assays was then systematically analyzed to identify overall trends and specific natural products with interesting biological activities. Reported herein are the results of each individual qHTS and their corresponding assay protocol. This assay uses ATP (luminescence) content to measure the cytotoxiciy of compounds on MCF7 human breast cancer cell line. National Center for Advancing Translational Sciences (NCATS), Rockville, MD National Institute of Health (NIH), Bethesda, Maryland
Cancer Cell Toxicity qHTS protocol: MCF7 cell line 1. In a 1536 well, tissue culture treated white solid bottom plates (Corning 7494), 5 uL of MCF7 cell solution (final concentration of 500 cells / well) was dispensed using the Multidrop Combi dispenser (Thermo Fisher Scientific) into columns 2-48, rows 1-32. DMEM + 10% FBS + 1% Pen/Strep solution was dispensed into column 1, row 1-32 also using the Multidrop Combi dispenser. 2. Control and Compounds were pin transferred (~23nL volume) to the assay plates via Wako Pin-tool (Wako Automation, Richmond VA) equipped with a 1536 pin head. The compounds were transferred to columns 5-48 resulting in a final concentration ranging from 0.17 nM to 103 uM. Dose response titration of Bortezomib was pin transferred into column 2, rows 1-32 (2mM; 1:2 dilution; 16 points) resulting to a final concentration range of 0.3nM - 9.2uM. 3. The assay plates were further incubated in the at 37C, 5% CO2, 95% Rh for 72 hr. 4. After incubation, 3 uL of CellTiterGlo reagent (Promega) was added to the assay plates (column 1-48, rows 1-32) using the Multidrop Combi dispenser. The assay plates were centrifuged for 15 sec at 1000 rpm to remove bubbles. 5. Luminescence signal was acquired via the ViewLux plate reader (PerkinElmer) using a clear emission filter, 2 sec exposure, and 1x binning settings.
% is scaled to controls: 0 for no effect and ±100 for the full control effect; potency is read from the fitted curve at half-maximal effect.

Row | Compound | activity change, negative = cytotoxicity | outcome | Potency
1 | COC(=O)[C@]1([C@H]2CCC(=O)O2)CC(=O)c2c(O)cc(C)cc2O1 | -19% |  | 
2 | C=CC(CCCCC)C1C(=O)NC(=O)C1C(=O)C1C(/C=C/C)C=CC2CC(C(=O)O)CC(C)C21 (stereo not given) | -16.2% |  | 
3 | C[C@@]12C[C@@H](C[C@@H]3C(=O)O[C@@H](c4ccoc4)[C@H](OC(=O)c4ccccc4)[C@@H]31)OC2=O | -22.3% |  | 
4 | CN1C(=O)C(=O)N2C(=C[C@]3(c4c[nH]c5ccccc45)c4ccccc4N[C@H]23)C1=O |  | inactive | 
5 | C[n+]1cc2cc(C(N)=O)[nH]c3c(=N)c(Cl)c(N)c1c23 | -15.6% |  | 
6 | C/C=C1/CN2C3CC1C1C=CC(=O)N4c5ccccc5[C@@]3(C[C@@H]2C2=C[C@H]3C5CC6N(CC[C@@]67c6ccccc6N(C2=O)[C@@H]37)C/C5=C/C)[C@H]14 (stereo not given in full) |  |  | 16.5 µM (active)
7 | O=C1CC(c2ccc(O)cc2)Oc2cc(O)ccc21 (stereo not given) |  | inactive | 
8 | COC(=O)[C@@]1(C)CCC[C@]2(C)c3cc(OC)ccc3CC[C@@H]12 | -2.63% |  | 
9 | CC(=O)O[C@H]1c2ccccc2-c2c3c(cc4c2[C@@H]1N(C(C)=O)CC4)OCO3 | -21.8% |  | 
10 | C[C@@]12CCC[C@@](C)(C(=O)O)[C@H]1CC[C@@]13C[C@@H](CC[C@H]12)[C@](C)(O)C3 | -23.4% |  | 
11 | CO[C@@H](C[C@@H](C)[C@@H](O)/C=C/C=C/CNC(=O)C(C)(C)[C@H](O)\C(C)=C/C=C\C=C\Cc1cnco1)[C@]1(O)[C@@H](C)C(=O)N(C)[C@@]12COC2=O |  | inactive | 
12 | C=C(C)CC[C@H](Cc1c(O)cc(O)c2c1O[C@H](c1ccc(O)cc1)CC2=O)C(=C)C | 4.39% |  | 
13 | O=C1CC(c2ccc(O)cc2)Oc2ccccc21 (stereo not given) | 2.9% |  | 
14 | C=C[C@](Cl)(CBr)CCC=C(C)C | -1.16% |  | 
15 | O=C1CC2OCC=C3CN4C5CC3C2[C@@H]2N1c1ccccc1[C@]52C[C@@H]4C1=C[C@H]2C3CC4N(CC[C@@]45c4ccccc4N(C1=O)[C@@H]25)C/C3=C/CO (stereo not given in full) | -1.17% |  | 
16 | C[C@]12CC[C@]3(C1)[C@H](CC2=O)C[C@@H](OC(=O)c1ccccc1)[C@H]1[C@](C)(C(=O)O)CCC[C@@]13C |  | inactive | 
17 | CCCCCC(=O)N[C@@H](CC(C)C)C(=O)N[C@H](C=O)CCC(=O)O (Hexanoyl-Leu-Glu-aldehyde) |  | inactive | 
18 | O=c1cc(-c2ccc(O)c(O)c2)oc2cc(O[C@@H]3O[C@H](CO)[C@@H](O)[C@H](O)[C@H]3O)cc(O)c12 | -1.91% |  | 
19 | C=C[C@@]1(C)CC[C@@H]([C@H](C)C(C)=O)O1 |  | inactive | 
20 | C[C@@]12CCC[C@@](C)(C(=O)OP(=O)(O)OC[C@H]3O[C@@H](n4cnc5c(N)ncnc54)[C@H](O)[C@@H]3O)[C@H]1C[C@@H](O)[C@@]13C[C@@H](CC[C@@H]21)[C@](C)(O)C3 |  | inactive | 

Row | Compound | activity change, negative = cytotoxicity | outcome | Potency
21 | CO[C@@H]1[C@H](O)[C@@H](C)O[C@@H](OC[C@@H]2C(C)OC(=O)/C=C/[C@H](C)C(O[C@@H]3O[C@H](C)CC4(OC(=O)O[C@@H]4C)C3O)[C@@H](C)CC(C)C(=O)/C=C/[C@H]3OC23)[C@@H]1OC (stereo not given in full) | -10.4% |  | 
22 | CN1CC[C@@]2([C@@]34CCN(C)[C@@H]3Nc3ccccc34)c3ccccc3N[C@@H]12 | -10.3% |  | 
23 | O[C@H]1c2ccccc2-c2c3c(cc4c2[C@@H]1NCC4)OCO3 |  |  | 29.4 µM (active)
24 | COc1cc(C2OCC3C(c4ccc(O)c(OC)c4)OCC23)ccc1O (stereo not given) | -7.78% [at 9.17 µM] |  | 
25 | O[C@H]1C=C2[C@H]3CN(Cc4cc5c(cc43)OCO5)[C@H]2C[C@@H]1O | -3.02% |  | 
26 | C=C[C@]1(C)CC[C@@H]([C@H](C)C(=O)CC=C(C)C)O1 | -16.1% |  | 
27 | COc1c(O)cc(O)c2c(=O)cc(-c3ccccc3)oc12 | 3.5% |  | 
28 | CO[C@H]1/C=C/CCCCC(=O)O[C@@H](/C(C)=C/[C@H](C)C(=O)C[C@H](O)CC2CC(=O)NC(=O)C2)[C@@H](C)C1 |  | inactive | 
29 | C=C1C[C@H]2O[C@@H]3[C@@H]4[C@H](CC[C@@](C)(O)[C@@H]42)[C@H](C)COC3(C)[C@@H](OC(=O)CCCCCCC)CC1=O (stereo not given in full) |  | inactive | 
30 | C=C(C)C(=O)O[C@H]1C[C@@]2(C)OC(=CC2=O)/C(C)=C\[C@H]2OC(=O)C(=C)[C@H]12 |  |  | 4.16 µM (active)
31 | C/C=C(/C)c1cc(O)c(C)c2c1Oc1cc(O)cc(C)c1C(=O)O2 | -22.6% |  | 
32 | O=C1OC(CCO)c2cccc(O)c21 (stereo not given) |  | inactive | 
33 | Oc1ccc(C2Oc3cc(O)c4c(c3[C@@H]2c2cc(O)cc(O)c2)[C@H]2C(c3ccc(O)cc3)c3c(O)cc5c(c3[C@H]2C4c2ccc(O)cc2)[C@H](c2cc(O)cc(O)c2)C(c2ccc(O)cc2)O5)cc1 (stereo not given in full) | -28.7% |  | 
34 | CC[C@H]1[C@@H](C)[C@@H](c2cc(OC)c(OC)cc2OC)[C@H](C)[C@@H](c2cc(OC)c(OC)cc2OC)[C@@]12C=C(OC)C(=O)C=C2OC |  | inactive | 
35 | CC[C@H](C)[C@H]1NC(=O)[C@@H](NC(=O)C(C)C)[C@@H](C)OC(=O)[C@H](COC(=O)CNC(C)=O)NC(=O)[C@@H]([C@@H](C)O)NC(=O)[C@H](Cc2ccccc2)N(C)C(=O)[C@H](c2ccc(OC)cc2)NC1=O (Isobutyryl-T[d(aIle)][Phg(4-OMe)][NMeF][d(aThr)]S([Gly-Ac]); ester 1-C) |  | inactive | 
36 | COc1cc2c(c(O)c1O)C(=O)c1c(coc1C)C2=O |  |  | 7.39 µM (active)
37 | C=C1[C@@]2(C)CC3C4(C)CCC(O)C(C)(C)C4CCC3(C)[C@]1(C(=O)OC)C(=O)C(C)(O)C2=O (stereo not given in full) |  | inactive | 
38 | C=CC(C)(C)C(=O)[C@@H](C)[C@@H]1CC[C@@](C)(C=C)O1 | 4.97% |  | 
39 | CC[C@@H](c1cc(OC)c(OC)cc1OC)[C@H](C)[C@@H](/C(C)=C/c1cc(OC)c(OC)cc1OC)c1cc(OC)c(OC)cc1OC | -22.1% |  | 
40 | CO[C@H]1[C@@H](OC(=O)/C(C)=C\[C@@H]2O[C@@H]2[C@H]2O[C@H]2C)[C@H](O)[C@H](OCC23C[C@@H]4[C@H](C)CC[C@H]4C4(C=O)CC2C=C(C(C)C)C34C(=O)O)O[C@@H]1C (stereo not given in full) | 2.04% |  | 
